Reference: PubChem BioAssay (Tox21)
Inconclusive results are not listed. A call without a number means that no potency is given here. A number with no mark means an inactive call. The source made the active and inactive calls. Unless noted, calls come from the whole dose curve; as a rule, active = well fitted curve in the direction sought with a large enough effect in the repeat runs; inconclusive = weak or mixed curves; inactive = no such curve, though single readings can be large; an effect the other way counts as inactive or inconclusive.

Experiments:
[1] = qHTS assay to identify small molecule antagonists of the thyroid receptor (TR) signaling pathway - cell viability counter screen (AID 743064); note: nearly all actives have a fitted effect of over 50% in size; note: potency is the fitted concentration of half-maximal effect
Outline: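 GH3.TRE-Luc rat pituitary cells carrying a TRE-luciferase reporter were treated with compound plus 1 nM T3 (final) for 23.5 h at 37 °C. Viability was then read in the same wells by CellTiter-Fluor fluorescence after a further 30 min.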

[2] = qHTS assay to identify small molecule antagonists of the thyroid receptor (TR) signaling pathway (AID 743065); note: nearly all actives have a fitted effect of over 55% in size; note: potency is the fitted concentration of half-maximal effect
Outline: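 Antagonism measured as loss of luciferase signal in GH3 cells stably carrying a TRE-luciferase reporter, co-treated with compound and T3 (1 nM final) for 23.5 h at 37 C. Viability was read in the same well by CellTiter-Fluor.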

[3] = test system: thyroid hormone receptor (rat, GH3 cells); assay: qHTS assay to identify small molecule agonists of the thyroid receptor (TR) signaling pathway (AID 743066; calls by dose curve; note: potency is the fitted concentration of half-maximal effect)
[4] = qHTS assay to identify small molecule antagonists of the estrogen receptor alpha (ER-alpha) signaling pathway - cell viability counter screen (AID 743074; calls by dose curve;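 note: HEK293 cells carrying ER-alpha-UAS-bla reporter stimulated with 17beta-estradiol; nearly all actives have a fitted effect of over 45% in size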)
[5] = molecular target: Estrogen receptor (Homo sapiens) (UniProt P03372); assay: qHTS assay to identify small molecule agonists of the estrogen receptor alpha (ER-alpha) signaling pathway (AID 743075; calls by dose curve;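 note: HEK293 GripTite cells with ER-alpha and UAS-driven beta-lactamase reporter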)
Sequence of Estrogen receptor (Homo sapiens) (P03372 whole entry, looked up): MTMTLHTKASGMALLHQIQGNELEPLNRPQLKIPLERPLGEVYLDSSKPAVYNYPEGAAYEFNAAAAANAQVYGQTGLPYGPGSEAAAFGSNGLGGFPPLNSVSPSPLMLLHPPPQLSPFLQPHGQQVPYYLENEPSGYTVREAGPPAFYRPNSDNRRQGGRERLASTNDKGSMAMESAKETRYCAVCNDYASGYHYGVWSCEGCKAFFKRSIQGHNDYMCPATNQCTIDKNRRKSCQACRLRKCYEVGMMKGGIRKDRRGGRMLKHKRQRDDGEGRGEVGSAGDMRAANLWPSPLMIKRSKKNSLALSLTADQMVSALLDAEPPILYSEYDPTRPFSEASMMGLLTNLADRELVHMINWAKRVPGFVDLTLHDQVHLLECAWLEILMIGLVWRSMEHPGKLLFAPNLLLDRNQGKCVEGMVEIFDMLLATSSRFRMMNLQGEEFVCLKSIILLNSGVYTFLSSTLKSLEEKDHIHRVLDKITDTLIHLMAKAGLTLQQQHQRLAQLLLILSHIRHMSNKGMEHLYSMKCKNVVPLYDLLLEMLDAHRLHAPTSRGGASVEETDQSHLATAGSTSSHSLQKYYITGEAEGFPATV

[6] = molecular target: Estrogen receptor (Homo sapiens) (UniProt P03372); assay: qHTS assay to identify small molecule agonists of the estrogen receptor alpha (ER-alpha) signaling pathway using the BG1 cell line (AID 743079); conditions: BG1Luc4E2 cells, ERE-luciferase agonist, 22 h; note: nearly all actives have a fitted effect of over 20% in size
[7] = qHTS assay to identify small molecule antagonists of the estrogen receptor alpha (ER-alpha) signaling pathway using the BG1 cell line (AID 743080; calls by dose curve;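 note: BG1 cells stimulated with 17beta-estradiol alongside compound; nearly all actives have a fitted effect of over 25% in size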)
Outline: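 Endogenous full-length ER-alpha in BG1-Luc-4E2 cells drives a stably integrated 4×ERE luciferase gene; compounds were tested against 17beta-estradiol over 21.5 h, with luminescence and multiplexed viability fluorescence recorded.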

[8] = qHTS assay to identify small molecule antagonists of the estrogen receptor alpha (ER-alpha) signaling pathway using the BG1 cell line - cell viability counter screen (AID 743081);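 note: compound given together with 17beta-estradiol as the ER stimulus; nearly all actives have a fitted effect of over 45% in size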
Aromatase (Homo sapiens) = Aromatase (Homo sapiens) (UniProt P11511); assay: qHTS assay to identify aromatase inhibitors (AID 743083); note: nearly all actives have a fitted effect of over 55% in size; note: potency is the fitted concentration of half-maximal effect
Sequence of Aromatase (Homo sapiens) (P11511 whole entry, looked up): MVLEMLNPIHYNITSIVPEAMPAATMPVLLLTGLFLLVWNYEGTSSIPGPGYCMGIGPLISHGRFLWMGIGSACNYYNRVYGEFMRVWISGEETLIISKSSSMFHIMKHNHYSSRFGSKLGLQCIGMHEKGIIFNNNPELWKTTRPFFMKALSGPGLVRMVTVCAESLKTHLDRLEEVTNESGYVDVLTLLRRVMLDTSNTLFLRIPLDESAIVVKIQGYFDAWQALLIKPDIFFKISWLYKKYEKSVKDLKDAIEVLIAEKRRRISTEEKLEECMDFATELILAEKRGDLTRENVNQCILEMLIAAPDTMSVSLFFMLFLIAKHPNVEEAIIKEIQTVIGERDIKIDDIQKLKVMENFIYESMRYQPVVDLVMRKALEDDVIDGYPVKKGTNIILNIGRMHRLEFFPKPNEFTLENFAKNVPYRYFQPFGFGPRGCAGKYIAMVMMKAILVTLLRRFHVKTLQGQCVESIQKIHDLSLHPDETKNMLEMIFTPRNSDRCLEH

[9] = qHTS assay to identify aromatase inhibitors - cell viability counter screen (AID 743084);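 note: cells stimulated with testosterone during compound exposure; nearly all actives have a fitted effect of over 55% in size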
[10] = molecular target: Aryl hydrocarbon receptor (Homo sapiens) (UniProt P35869); assay: qHTS assay to identify small molecule that activate the aryl hydrocarbon receptor (AhR) signaling pathway (AID 743085); note: nearly all actives have a fitted effect of over 15% in size; note: potency is the fitted concentration of half-maximal effect;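 for activation: HG2L7.5c1 human HepG2 liver cells with stably integrated DRE-driven firefly reporter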
Sequence of Aryl hydrocarbon receptor (Homo sapiens) (P35869 whole entry, looked up): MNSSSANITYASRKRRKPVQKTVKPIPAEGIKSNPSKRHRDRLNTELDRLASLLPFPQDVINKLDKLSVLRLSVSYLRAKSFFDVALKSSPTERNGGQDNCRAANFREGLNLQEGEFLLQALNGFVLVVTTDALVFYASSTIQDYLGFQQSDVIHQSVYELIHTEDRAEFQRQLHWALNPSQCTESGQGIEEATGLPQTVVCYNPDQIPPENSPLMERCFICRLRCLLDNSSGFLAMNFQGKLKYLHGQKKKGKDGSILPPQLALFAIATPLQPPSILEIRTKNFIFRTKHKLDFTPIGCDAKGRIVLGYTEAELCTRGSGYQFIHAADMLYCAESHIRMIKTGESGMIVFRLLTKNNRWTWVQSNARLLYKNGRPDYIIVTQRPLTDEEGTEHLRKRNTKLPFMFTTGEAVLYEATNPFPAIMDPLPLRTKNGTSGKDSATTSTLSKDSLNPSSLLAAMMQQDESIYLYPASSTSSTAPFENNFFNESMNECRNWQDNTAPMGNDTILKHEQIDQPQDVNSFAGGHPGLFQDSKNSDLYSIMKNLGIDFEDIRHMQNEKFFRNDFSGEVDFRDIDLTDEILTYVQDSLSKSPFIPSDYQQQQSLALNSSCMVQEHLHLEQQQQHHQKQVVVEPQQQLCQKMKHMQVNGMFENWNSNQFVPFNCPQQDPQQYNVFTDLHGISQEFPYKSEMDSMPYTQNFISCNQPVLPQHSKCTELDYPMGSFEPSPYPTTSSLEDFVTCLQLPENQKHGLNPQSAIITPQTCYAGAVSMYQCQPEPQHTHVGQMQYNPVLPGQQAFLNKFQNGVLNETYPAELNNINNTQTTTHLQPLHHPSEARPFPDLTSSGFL
Outline: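 HepG2 cells (HG2L7.5c1) stably carrying a firefly luciferase reporter driven by 20 dioxin responsive elements were exposed to compound for 24 h at 37C after a 5 h settling period; luminescence rise (ONE-Glo) indicated activation.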

[11] = qHTS assay to identify small molecule that activate the aryl hydrocarbon receptor (AhR) signaling pathway - cell viability counter screen (AID 743086);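 note: HepG2 liver cells carrying the AhR DRE luciferase reporter; nearly all actives have a fitted effect of over 45% in size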
Outline: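 Cytotoxicity counter screen: CellTiter-Fluor signal (30 min, 37 C) in 4000 HepG2 cells/well carrying the DRE-luciferase reporter, following 24 h compound exposure at 37 C.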

[12] = qHTS assay to identify small molecule antagonists of the peroxisome proliferator-activated receptor gamma (PPARg) signaling pathway - cell viability counter screen (AID 743194); conditions: Potency: co-treated with 50 nM rosiglitazone; note: nearly all actives have a fitted effect of over 55% in size
Outline: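 Viability was measured as CellTiter-Glo luminescence in GeneBLAzer PPARg UAS-bla HEK293H cells. These cells had been exposed 17 h at 37 C to compounds together with rosiglitazone at 50 nM final, with the beta-lactamase readout taken in the same wells.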

[13] = qHTS assay for small molecule agonists of the antioxidant response element (ARE) signaling pathway - cell viability counter screen (AID 743203; calls by dose curve; note: nearly all actives have a fitted effect of over 55% in size)
Outline: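 Seeded at 2,000 cells/well, ARE-bla HepG2 cells were incubated 5 hrs before compound addition. After 16 hrs of treatment at 37C with 5% CO2, CellTiter-Glo reagent was added and luminescence read 30 min later.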

[14] = qHTS assay for small molecule activators of the heat shock response signaling pathway - cell viability counter screen (AID 743209); note: nearly all actives have a fitted effect of over 50% in size
Outline: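 First, HSE-bla HeLa cells were seeded at 1500 cells/well and kept overnight at 37 C. Next, compounds were pinned in and incubated 5 h. After the FRET substrate step, CellTiter-Glo was added and luminescence read 30 min later.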

[15] = qHTS assay for small molecule activators of the heat shock response signaling pathway (AID 743210; active = well fitted activation curve with a large enough effect in the signal ratio in the repeat runs, with a control signal flat, not every such curve was filed as active; the % refers to the signal ratio;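 note: HeLa cells with beta-lactamase reporter driven by heat shock elements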)
Outline: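 In HSE-bla HeLa cells, 5 h compound incubation (37 C) precedes addition of LiveBLAzer B/G substrate; after 2.5 h at room temperature, fluorescence intensity indicates reporter induction.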

[16] = molecular target: Peroxisome proliferator-activated receptor gamma (Homo sapiens) (UniProt P37231); assay: qHTS assay to identify small molecule antagonists of the peroxisome proliferator-activated receptor gamma (PPARg) signaling pathway (AID 743191; calls by dose curve; note: nearly all actives have a fitted effect of over 30% in size)
Sequence of Peroxisome proliferator-activated receptor gamma (Homo sapiens) (P37231 whole entry, looked up): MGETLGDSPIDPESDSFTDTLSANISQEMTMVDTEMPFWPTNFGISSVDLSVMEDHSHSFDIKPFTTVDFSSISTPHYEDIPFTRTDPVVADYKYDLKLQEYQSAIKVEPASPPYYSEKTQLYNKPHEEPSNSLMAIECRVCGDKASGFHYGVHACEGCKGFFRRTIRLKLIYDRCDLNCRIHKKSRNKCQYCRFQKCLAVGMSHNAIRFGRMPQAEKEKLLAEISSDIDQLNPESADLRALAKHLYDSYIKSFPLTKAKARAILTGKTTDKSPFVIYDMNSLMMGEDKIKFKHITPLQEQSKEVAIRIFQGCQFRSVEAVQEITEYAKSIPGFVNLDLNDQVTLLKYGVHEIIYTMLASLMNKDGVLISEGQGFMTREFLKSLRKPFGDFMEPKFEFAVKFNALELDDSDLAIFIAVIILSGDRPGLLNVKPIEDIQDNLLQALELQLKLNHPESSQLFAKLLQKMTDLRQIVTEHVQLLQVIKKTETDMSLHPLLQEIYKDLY
Outline: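 Beta-lactamase reporter under UAS control in HEK293H PPARg-bla cells; compound treatment 17 h at 37C. Read-out: fluorescence intensity after 1 h room-temperature incubation with LiveBLAzer B/G FRET substrate.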

[17] = qHTS assay for small molecule agonists of the antioxidant response element (ARE) signaling pathway (AID 743202; active = well fitted activation curve with a large enough effect in the signal ratio in the repeat runs, not every such curve was filed as active; the % refers to the signal ratio)
Outline: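 An ARE-responsive beta-lactamase gene stably integrated in HepG2 cells serves as reporter. After 5 h plating and 16 h compound incubation at 37 C, fluorescence of the B/G FRET substrate was measured.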

[18] = molecular target: Peroxisome proliferator-activated receptor gamma (Homo sapiens) (UniProt P37231); assay: qHTS assay to identify small molecule agonists of the peroxisome proliferator-activated receptor gamma (PPARg) signaling pathway (AID 743094; active = well fitted activation curve with a large enough effect in the signal ratio in the repeat runs, not every such curve was filed as active; the % refers to the signal ratio)
Outline: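 Quantitative HTS agonist mode: stable HEK293H line with UAS-beta-lactamase reporter under PPARg control, 17 h compound exposure at 37C, fluorescence after 1 h FRET substrate loading at room temperature.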

CCCCOC(=O)[C@@H](C)Oc1ccc(Oc2ccc(C#N)cc2F)cc1
Potency [1]: inactive
Potency [2]: inactive
Potency [3]: inactive
outcome [4]: inactive
Potency [5]: inactive
activation ([6]; at 70.3 µM (top of the series)): -4.38%
Potency [7]: inactive
Potency [8]: inactive
Potency (Aromatase (Homo sapiens)): inactive
Potency [9]: inactive
Potency [10]: inactive
outcome [11]: inactive
Potency [12]: inactive
Potency [13]: inactive
Potency [14]: inactive
outcome [15]: inactive

COc1cc(OC)nc(Sc2cccc(Cl)c2C(=O)O)n1
Potency [1]: inactive
Potency [2]: inactive
Potency [3]: inactive
outcome [4]: inactive
Potency [8]: inactive
Potency (Aromatase (Homo sapiens)): inactive
Potency [9]: inactive
outcome [11]: inactive
Potency [16]: inactive
Potency [12]: inactive
Potency [17]: inactive
Potency [13]: inactive
Potency [14]: inactive
outcome [15]: inactive

O=[N+]([O-])c1cccc(O)c1
Potency [1]: inactive
Potency [2]: inactive
Potency [3]: inactive
outcome [4]: inactive
Potency [8]: inactive
Potency (Aromatase (Homo sapiens)): inactive
Potency [9]: inactive
Potency [10]: inactive
outcome [11]: inactive
Potency [16]: inactive
Potency [12]: inactive
Potency [13]: inactive
Potency [14]: inactive
outcome [15]: inactive

CC1(C)COP(Oc2ccccc2)OC1
Potency [1]: inactive
Potency [2]: inactive
Potency [3]: 54.5 µM (active)
outcome [4]: inactive
Potency [8]: inactive
Potency (Aromatase (Homo sapiens)): inactive
Potency [9]: inactive
Potency [10]: inactive
outcome [11]: inactive
Potency [12]: inactive
Potency [13]: inactive
outcome [15]: inactive

COc1ccc(C(=O)N2CCCC2=O)cc1
Potency [1]: inactive
Potency [2]: inactive
Potency [3]: inactive
outcome [4]: inactive
Potency [8]: inactive
Potency (Aromatase (Homo sapiens)): inactive
Potency [9]: inactive
Potency [10]: inactive
outcome [11]: inactive
outcome [18]: inactive
Potency [16]: inactive
Potency [17]: inactive
Potency [13]: inactive
Potency [14]: inactive
outcome [15]: inactive

CC1=NNC(=O)N(/N=C/c2cccnc2)C1
Potency [1]: inactive
Potency [2]: inactive
Potency [3]: inactive
outcome [4]: inactive
Potency [8]: inactive
Potency (Aromatase (Homo sapiens)): inactive
Potency [9]: inactive
outcome [11]: inactive
outcome [18]: inactive
Potency [12]: inactive
Potency [17]: inactive
Potency [13]: inactive
Potency [14]: inactive
outcome [15]: inactive

C[C@]12CC[C@H]3[C@@H](CC=C4C[C@@H](O)CC[C@@]43C)[C@@H]1CC[C@@H]2O
Potency [1]: inactive
Potency [2]: inactive
Potency [3]: inactive
outcome [4]: inactive
Potency [8]: inactive
Potency (Aromatase (Homo sapiens)): inactive
Potency [9]: inactive
Potency [10]: inactive
outcome [11]: inactive
Potency [12]: inactive
Potency [17]: inactive
Potency [13]: inactive
Potency [14]: inactive

CN1CCC(O)(c2ccc(F)cc2)C(C(=O)c2ccc(F)cc2)C1 (configuration not stated)
Potency [1]: 21.1 µM (active)
Potency [2]: 26.6 µM (active)
Potency [3]: inactive
outcome [4]: inactive
Potency [8]: inactive
Potency (Aromatase (Homo sapiens)): inactive
Potency [9]: inactive
outcome [11]: inactive
outcome [18]: inactive
Potency [16]: inactive
Potency [12]: inactive
Potency [13]: inactive

CCC(C)(C)c1cc(-n2nc3ccccc3n2)c(O)c(C(C)(C)CC)c1
Potency [1]: inactive
Potency [2]: inactive
Potency [3]: inactive
outcome [4]: inactive
Potency [8]: inactive
Potency (Aromatase (Homo sapiens)): inactive
Potency [9]: inactive
outcome [11]: inactive
outcome [18]: inactive
Potency [12]: inactive
Potency [17]: inactive
Potency [13]: inactive
Potency [14]: inactive
outcome [15]: inactive

O=[N+]([O-])c1ccc2c3c(cccc13)CC2
Potency [1]: inactive
Potency [2]: inactive
Potency [3]: inactive
outcome [4]: inactive
Potency [5]: inactive
activation ([6]; at 70.3 µM (top of the series)): -4.67%
Potency [7]: inactive
Potency [8]: inactive
Potency (Aromatase (Homo sapiens)): inactive
Potency [9]: inactive
outcome [11]: inactive
outcome [18]: inactive
Potency [16]: inactive
Potency [12]: inactive
Potency [14]: inactive

CC(C)(C)C(=O)C(Oc1ccc(Cl)cc1)n1cncn1 (configuration not stated)
Potency [1]: inactive
Potency [2]: inactive
Potency [3]: inactive
outcome [4]: inactive
Potency [8]: inactive
Potency (Aromatase (Homo sapiens)): 54.4 µM (active)
Potency [9]: inactive
Potency [10]: 48.5 µM (active)
outcome [11]: inactive
outcome [18]: inactive
Potency [16]: inactive
Potency [12]: inactive
Potency [17]: inactive
Potency [13]: inactive
outcome [15]: inactive

O=C(Cc1ccccc1)OCc1ccccc1
Potency [1]: inactive
Potency [2]: inactive
Potency [3]: inactive
outcome [4]: inactive
Potency [5]: inactive
activation ([6]; at 95 µM (top of the series)): 2.04%
Potency [7]: inactive
Potency [8]: inactive
Potency (Aromatase (Homo sapiens)): inactive
Potency [9]: inactive
outcome [11]: inactive
Potency [16]: inactive
Potency [12]: inactive
Potency [17]: inactive
Potency [13]: inactive
Potency [14]: inactive

CC(N)=S
Potency [1]: inactive
Potency [2]: inactive
Potency [3]: inactive
outcome [4]: inactive
Potency [8]: inactive
Potency (Aromatase (Homo sapiens)): inactive
Potency [9]: inactive
Potency [10]: inactive
outcome [11]: inactive
Potency [16]: inactive
Potency [12]: inactive
Potency [17]: inactive
Potency [13]: inactive
Potency [14]: inactive

COC(=O)COc1ccc(Cl)cc1Cl
Potency [1]: inactive
Potency [2]: inactive
Potency [3]: inactive
outcome [4]: inactive
Potency [8]: inactive
outcome [11]: inactive
Potency [12]: inactive
Potency [17]: inactive
Potency [13]: inactive
outcome [15]: inactive

CCCSC(=O)N(CCC)CCC
Potency [1]: inactive
Potency [2]: inactive
Potency [3]: inactive
outcome [4]: inactive
Potency [8]: inactive
Potency (Aromatase (Homo sapiens)): inactive
Potency [9]: inactive
Potency [10]: inactive
outcome [11]: inactive
Potency [12]: inactive
Potency [17]: inactive
Potency [13]: inactive
Potency [14]: inactive
